The list is not random: actives were taken first. Their share in the collection is about 2%.
FUS suppressor: qHTS for Suppressors of FUS Proteinopathy: Primary screen using FUS-linked yeast assay | actives 0.24% (n = 390,000) | S. cerevisiae FUS-expressing, growth rescue, OD600, 24 h | Potency, µM (top dose mostly 76.6 µM), actives largely listed as activators | AID 1347120, 2019; also: nearly all actives have a fitted effect of over 55% in size
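Absorbance at 600 nm, taken 24hr after compound addition, measured rescue of FUS-yeast growth at 30C. Induction used 2% galactose with seeding at OD 0.005. Controls: CP55940 from 92uM final, DMSO only.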
Abeta rescue: qHTS for compounds that reverse cellular toxicity of Amyloid beta (A-beta) peptide in yeast: Primary Screen; yeast expressing A-beta42, growth rescue, OD600, 48 h; response scale: 0% DMSO, 100% iron-clioquinol control; Potency, µM (series often up to 46.1 µM), usual class: activators; actives 0.063% (n = 410,000); AID 1347071, 2019; also: nearly all actives have a fitted effect of over 55% in size
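Growth rescue measured by 600 nm absorbance after 48 h yeast culture at 30 C with compound. Values normalized between DMSO and an equimolar ferric chloride plus clioquinol control.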
LDHA block: qHTS assay for inhibitors of human lactate dehydrogenase. L-lactate dehydrogenase A chain (Homo sapiens), P00338. purified LDHA, NADH/diaphorase-resazurin fluorescence; hits give low values. activity change, % (values are at about 110 or 230 µM). actives 0.15% (n = 480,000). AID 1347041, 2019; in the data active = activity change below about -30%; inconclusive = mostly about -25% to -30%
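Human LDH5 (2 nM) was incubated with 0.06 mM NADH and 0.2 mM pyruvate for 5 min at room temperature in Tris pH 7.4. Remaining NADH was coupled through diaphorase/resazurin, and resorufin fluorescence was read at 0 and 20 min.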
TDP-43 yeast inh: qHTS of TDP-43 Inhibitors. TDP-43 expressing yeast growth rescue, BacTiter-Glo, 24 h. Potency, µM (highest dose often 46.1 µM), hits mostly activators. actives 1.8% (n = 410,000). AID 652104, 2013; also: nearly all actives have a fitted effect of over 50% in size
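Cell-based yeast growth screen: TDP-43 expression induced in galactose, inoculum OD600=0.02 after raffinose pregrowth to mid-log. Read-out BacTiter-Glo luminescence at 24 hr, 30 deg C; inhibition of toxicity seen as signal increase.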
aSyn rescue: qHTS of alpha-syn Inhibitors. Yeast expressing alpha-synuclein, growth rescue, BacTiter-Glo, 24 h. Potency, µM (highest dose often 46.1 µM), usual class: activators. actives 0.14% (n = 370,000). AID 652106, 2013; also: nearly all actives have a fitted effect of over 65% in size
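Galactose-induced alpha-syn yeast (OD600=0.02, raffinose-pregrown) + pinned cpd, 24 hr, 30 deg C; growth by BacTiter-Glo luminescence. Growth restoration scores as activation.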
IDH1 R132H inh: qHTS for Inhibitors of mutant isocitrate dehydrogenase 1 (IDH1): qHTS; Potency, µM (highest dose often 76.6 µM), hits mostly inhibitors; actives 0.093% (n = 390,000); AID 602179, 2012; IDH1-R132H enzyme, NADPH consumption, diaphorase/resazurin fluorescence; also: nearly all actives have a fitted effect of over 65% in size
Target sequence (O75874 whole entry R132H, stated change not applied): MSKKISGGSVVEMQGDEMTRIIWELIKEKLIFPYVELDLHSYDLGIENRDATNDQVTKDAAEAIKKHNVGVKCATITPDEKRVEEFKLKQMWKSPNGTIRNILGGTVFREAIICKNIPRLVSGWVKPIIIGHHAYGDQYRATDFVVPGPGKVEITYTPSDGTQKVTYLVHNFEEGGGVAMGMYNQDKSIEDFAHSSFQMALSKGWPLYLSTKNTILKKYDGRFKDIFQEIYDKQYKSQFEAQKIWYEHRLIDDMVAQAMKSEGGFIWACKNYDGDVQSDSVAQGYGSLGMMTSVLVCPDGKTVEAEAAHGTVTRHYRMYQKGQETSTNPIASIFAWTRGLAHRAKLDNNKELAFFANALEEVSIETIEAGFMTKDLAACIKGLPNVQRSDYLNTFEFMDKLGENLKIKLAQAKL
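IDH1-R132H (0.5 ug/mL dispensed) in pH 7.5 Tris buffer was preincubated 30 min with compound, then given a substrate mix of 0.016 mM NADPH and 2 mM alpha-KG for 80 min at room temperature; remaining NADPH was read by diaphorase/resazurin fluorescence.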
Numbers stand for hits; [ ] = remark or other dose. Unless noted, calls follow the shape of the dose curve; as a rule, active = well fitted curve in the direction sought with a large enough effect; inconclusive = small, poorly fitted or top-dose-only effect, or another doubt; inactive = no such curve, though single readings can be large; an effect the other way counts as inactive or inconclusive.

How did CC1(C)C2CCC(C2)C1(C)NC(=O)CN1CCN(Cc2ccccc2)CC1 (stereo not given) do in these assays?
FUS suppressor: inactive; Abeta rescue: inactive; LDHA block: -40; TDP-43 yeast inh: inactive; aSyn rescue: inactive; IDH1 R132H inh: inactive

What do the screens show for `Cc1cccc(N2CCN(c3nc4ccc(C)cc4n4cnnc34)CC2C)c1` (stereo not given)?
FUS suppressor: inactive; Abeta rescue: inactive; LDHA block: inactive; TDP-43 yeast inh: 35.5µM; IDH1 R132H inh: inactive

What do the screens show for `Cc1nc(CS(=O)(=O)c2ccccc2)cc(Sc2ccccc2Cl)n1`?
FUS suppressor: inactive; Abeta rescue: inactive[9.22 µM]; LDHA block: inactive; TDP-43 yeast inh: 32µM; aSyn rescue: inactive; IDH1 R132H inh: inactive

What do the screens show for `COc1ccc2c(ccn2CCC(=O)NCc2ccccc2OC)c1`?
LDHA block: inactive

Results for CCc1ccc(-c2cc(C(=O)O)c3ccc(C)c(C)c3n2)cc1 ?
LDHA block: inactive

What do the screens show for `COc1ccc(S(=O)(=O)NCCc2csc(-c3ccc(F)cc3)n2)cc1F`?
FUS suppressor: inactive; Abeta rescue: inactive; LDHA block: inactive; TDP-43 yeast inh: 18µM; IDH1 R132H inh: inactive

How did Cc1cc(C)c2c(N)c(C(=O)Nc3ccccc3Br)sc2n1 do in these assays?
FUS suppressor: inactive; Abeta rescue: inactive; LDHA block: inactive; TDP-43 yeast inh: inactive; aSyn rescue: inactive; IDH1 R132H inh: inactive

What do the screens show for `COC(=O)C[C@H]1C=C[C@H](NC(=O)Cc2ccccc2)[C@@H](CO)O1`?
FUS suppressor: inactive; Abeta rescue: inactive; LDHA block: inactive; TDP-43 yeast inh: inactive; aSyn rescue: 3.55µM

Results for Fc1ccc(-c2nc3ccc(Br)cn3c2Cc2cccc(Cl)c2)cc1 ?
FUS suppressor: inactive; Abeta rescue: inactive; LDHA block: inactive; TDP-43 yeast inh: 35.5µM; aSyn rescue: inactive

What do the screens show for `CC(C)N(Cc1nc(-c2ccc(Cl)cc2)no1)C(=O)c1ccco1`?
FUS suppressor: inactive; Abeta rescue: inactive; LDHA block: inactive; TDP-43 yeast inh: 35.5µM; IDH1 R132H inh: inactive

What do the screens show for `Cc1ccc(C(C)C)cc1OCC(=O)N/N=C/c1ccc2c(c1)OCCO2`?
FUS suppressor: inactive; Abeta rescue: inactive; LDHA block: inactive; TDP-43 yeast inh: 13µM; aSyn rescue: inactive; IDH1 R132H inh: inactive

What do the screens show for `CNC(=O)c1sc(-c2cccnc2)nc1C`?
FUS suppressor: inactive; Abeta rescue: inactive; LDHA block: inactive; TDP-43 yeast inh: inactive; aSyn rescue: inactive; IDH1 R132H inh: inactive

What do the screens show for `O=c1c2ccccc2nc2sc(Nc3ccccc3)nn12`?
LDHA block: inactive

What do the screens show for `O=C(/C=C/c1c(Cl)cccc1Cl)c1cccc(O)c1`?
LDHA block: inactive

Results for Cc1ccc(S(=O)(=O)N2[C@@H](c3ccc(F)cc3)C(C(=O)O)=CC[C@H]2c2cccc(C)c2)cc1 ?
FUS suppressor: inactive; Abeta rescue: inactive; LDHA block: inactive; TDP-43 yeast inh: 31.6µM; aSyn rescue: inactive; IDH1 R132H inh: inactive

What do the screens show for `CCc1c(C)sc(NC(=O)c2cc(-c3ccc(C)cc3C)nc3ccccc23)c1C#N`?
LDHA block: inactive

Results for Cc1ccc(-c2c(C)sc(NC(=O)CC3(CC(=O)O)CCCC3)c2C(N)=O)cc1C ?
LDHA block: inactive

Results for CCCCCCC(=O)Nc1c(C)cccc1C ?
LDHA block: inactive
